This is one part of a sample in which hits are shown more often than they occur.
IDE exosite inh: exo-site inhibitors of human IDE, primary screen, biochemical, fluorescence anisotropy, probe displacement; Insulin-degrading enzyme (Homo sapiens), P14735; purified IDE, FL-6b probe fluorescence polarization; active compounds read low; z-score at 20 µM; 17,000 tested, 6.3% active; AID 1259349, 2017;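 active = z-score of -3 or lower, meaning strong loss of probe binding signal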;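 note: His-tagged human IDE residues 42-1019 made in E. coli with 30 nM FL-6b probe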
Starred values were filed as active, the others as inactive.

SMILES | IDE exosite inh
O=S(=O)(Cc1ccccc1)N1CCCCN2[C@H](CO)[C@H](c3ccc(C#Cc4ccccc4)cc3)[C@H]2C1 | 4
CCS(=O)(=O)N1CC(=O)N2[C@H](CO)[C@@H](c3ccc(-c4ccccc4)cc3)[C@H]2C1 | 3.3
COCC(=O)N1[C@H](C#N)[C@@H](c2ccc(C#Cc3ccccc3F)cc2)[C@H]1CO | -3.9*
N#C[C@H]1[C@H](c2ccc(-c3ccccc3F)cc2)[C@H](CO)N1C(=O)C1CCC1 | -3.1*
CCC(=O)N1CC(=O)N2[C@@H](CO)[C@@H](c3ccc(C#Cc4cccc(OC)c4)cc3)[C@@H]2C1 | -11*
CCCC#Cc1ccc([C@@H]2[C@H](CO)N3C(=O)CN(C(=O)c4ccc(F)cc4)C[C@@H]23)cc1 | 3.9
C[C@@H]1CCCCO[C@H](CN(C)C(=O)Cc2ccccc2)[C@H](C)CN([C@@H](C)CO)C(=O)c2cc(NS(C)(=O)=O)ccc2O1 | 0.77
C[C@@H]1COCn2nncc2CC[C@H](Cc2ccc(-c3ccccc3)cc2)C(=O)N1 | -0.41
C[C@@H]1CN([C@@H](C)CO)C(=O)c2cccc(N(C)C)c2O[C@@H]1CN(C)C(=O)Nc1ccc(F)cc1 | 0.66
CCCC#Cc1ccc([C@H]2[C@@H](CO)N3C(=O)CN(C(=O)c4ccccn4)C[C@H]23)cc1 | 3.1
Cn1cnc(S(=O)(=O)N2CCCCN3[C@@H](CO)[C@@H](c4ccc(-c5ccc(F)cc5)cc4)[C@@H]3C2)c1 | -2.1
Cc1ccccc1-c1ccc(C2[C@@H]3CN(C(=O)Nc4ccc(F)cc4)C[C@H]2N3)cc1 (stereo partly specified) | -11*
O=C(NC[C@@H]1[C@H](c2ccccc2)[C@H](CO)N1Cc1ccccn1)C1CC1 | 4.4
COc1ccc(NC(=O)N(C)C[C@H]2OCCCC[C@@H](C)Oc3ccc(NC(=O)c4ccncc4)cc3C(=O)N([C@@H](C)CO)C[C@@H]2C)cc1 | -0.043
COc1ccc2c3c([nH]c2c1)[C@H](CO)N(C(C)=O)CC31CCN(C(C)=O)CC1 | -0.41
N#C[C@H]1[C@H](c2ccc(C#CC3CCCC3)cc2)[C@@H](CO)N1C(=O)Cc1ccccn1 | -0.7
COc1ccc(C#Cc2ccc([C@H]3[C@H]4CN(C(=O)Nc5ccccc5F)CCCCN4[C@H]3CO)cc2)cc1 | 3
COc1ccccc1C#Cc1ccc([C@H]2[C@H](C#N)N(C(=O)C3CC3)[C@H]2CO)cc1 | -7.6*
CCc1csc(N2[C@H](C#N)[C@H](c3ccc(-c4ccc(F)cc4)cc3)[C@@H]2CO)n1 | 1.6
CN1C(=O)c2cc(NC(=O)Cc3cccs3)ccc2OC[C@H]2O[C@@H](CC(=O)NCc3ccc(-c4ccccc4)cc3)CC[C@H]21 | -0.38
Cc1ccc(S(=O)(=O)N(C)C[C@H]2OCCCC[C@@H](C)Oc3ccc(NC(=O)c4ccncc4)cc3C(=O)N([C@H](C)CO)C[C@@H]2C)cc1 | -0.41
OC[C@@H]1[C@H](c2ccc(C#CC3(O)CCCC3)cc2)[C@@H]2CN(Cc3cccnc3)CCCCN12 | 5.1
O=C(Cc1cccnc1)N1CC(=O)N2[C@H](CO)[C@H](c3ccc(/C=C/c4ccccc4)cc3)[C@@H]2C1 | -5.1*
CN(C)C(=O)c1ccc(-c2ccc([C@@H]3[C@@H](C#N)N(C(=O)C4CC4)[C@H]3CO)cc2)cc1 | 1.9
CC(=O)N1CCCCN2[C@H](C1)[C@H](c1ccc(-c3cccc(C)c3)cc1)[C@@H]2CO | -5.3*
SMILES | IDE exosite inh
COc1ccc2c3c([nH]c2c1)[C@H](CO)N(C(=O)C1CCOCC1)CC31CCN(Cc2nccs2)CC1 | 0.46
CN(C)CC(=O)N1CCCCN2[C@H](CO)[C@H](c3ccc(-c4ccccc4)cc3)[C@@H]2C1 | 2.3
C[C@@H](NC(=O)C[C@H]1C=C[C@H](NS(=O)(=O)c2cccc(F)c2)[C@@H](CO)O1)c1ccccc1 | 1.6
C[C@@H](NC(=O)C[C@H]1C[C@H]2c3cc(NS(=O)(=O)c4ccc(F)cc4)ccc3O[C@H]2[C@H](CO)O1)c1ccccc1 | -0.45
O=C(C[C@H]1C=C[C@H](NC(=O)Cc2cccnc2)[C@@H](CO)O1)NCc1ccc2c(c1)OCO2 | -0.52
C[C@H](CO)N1C[C@H](C)[C@H](CN(C)C(=O)[C@@H](Cc2ccccc2)N(C)C)OCc2ccccc2-c2ccccc2C1=O | 0.73
C[C@@H]1CCCCO[C@H](CN(C)Cc2ccc(C(=O)O)cc2)[C@H](C)CN([C@@H](C)CO)C(=O)c2cc(N(C)C)ccc2O1 | 0.5
O=C(c1cccc(F)c1)N1CCCCN2[C@H](C1)[C@@H](c1ccc(-c3cccnc3)cc1)[C@@H]2CO | 0.89
O=S(=O)(Cc1ccccc1)N1CCCCN2[C@@H](CO)[C@H](c3ccc(C#Cc4ccccc4)cc3)[C@@H]2C1 | 2.5
CO[C@H](CN(C)Cc1ccc2c(c1)OCO2)[C@@H](C)CN(C(=O)Nc1ccc(F)cc1)[C@@H](C)CO | 0.51
O=C(NC1CCCC1)N1CC(=O)N2[C@H](CO)[C@@H](c3ccc(-c4ccncc4)cc3)[C@H]2C1 | 1.1
O=C(c1ccc(F)cc1)N1CCCCN2[C@H](CO)[C@H](c3ccc(/C=C/c4ccccc4)cc3)[C@@H]2C1 | 6.9
COC(=O)C[C@@H]1C[C@@H]2c3cc(NC(=O)c4ccc5c(c4)OCO5)ccc3O[C@@H]2[C@@H](CO)O1 | -0.27
C/C=C/c1ccc(C2[C@@H]3CN(C(=O)Cc4ccncc4)C[C@H]2N3)cc1 (stereo partly specified) | 2.8

Screening data from PubChem BioAssay.
